Records with an inconclusive call do not appear. Activity calls are given as the source filed them. Unless noted, calls follow the shape of the dose curve; as a rule, active = well fitted curve in the direction sought with a large enough effect in the repeat runs; inconclusive = weak or mixed curves; inactive = no such curve, though single readings can be large; an effect the other way counts as inactive or inconclusive.
Assays:
[1] = qHTS assay for small molecule agonists of the p53 signaling pathway (AID 651631; calls by dose curve; also: nearly all actives have a fitted effect of over 15% in size)
Procedure, shortened: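 Read-out is beta-lactamase FRET fluorescence measured 2 h after substrate addition at room temperature, in HCT-116 cells with a p53 response element-driven reporter exposed to compounds for 16 h at 37 °C.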

[2] = qHTS assay for small molecule agonists of the p53 signaling pathway - cell viability (AID 651633; calls by dose curve;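 also: p53RE-bla HCT reporter cells with a stable beta-lactamase p53 reporter; series mostly up to about 83 µM; nearly all actives have a fitted effect of over 30% in size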)
Procedure, shortened: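 p53RE-bla cells were treated with compound for 16 hours at 37 C. Cytotoxicity was then measured as CellTiter-Glo luminescence after 30 min at room temperature.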

[3] = qHTS assay for small molecules that induce genotoxicity in human embryonic kidney cells expressing luciferase-tagged ATAD5 - cell viability (AID 651634; calls by dose curve; also: nearly all actives have a fitted effect of over 25% in size)
Procedure, shortened: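 Cytotoxicity counter-readout: after 15.5 hr compound treatment at 37C, live-cell protease activity in ATAD5-luciferase HEK293T cells measured by CellTiter-Fluor fluorescence, 30 min development at 37C.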

[4] = qHTS assay for small molecule disruptors of the mitochondrial membrane potential - cell viability (AID 720634; calls by dose curve;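 also: human HepG2 liver cancer cells; series mostly up to about 83 µM; nearly all actives have a fitted effect of over 20% in size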)
Procedure, shortened: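 Cytotoxicity was quantified from ATP content by CellTiter-Glo luminescence in the same wells as the MMP dye read-out. HepG2 (2,000 cells/well) were plated overnight and exposed to compounds for 1 hr at 37 C.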

[5] = qHTS assay for small molecule disruptors of the mitochondrial membrane potential (AID 720635)
Procedure, shortened: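 HepG2 cells exposed to compound 1 hr at 37C, then Mito-MPS dye 30 min. Ratio read of aggregate (540/590 nm) versus monomer (490/535 nm) fluorescence.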

[6] = qHTS assay to test for compound auto fluorescence at 590 nm (red) in HepG2 cells (AID 720674)
Procedure, shortened: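 HepG2 cells, 2,000 per well in MEM with 10% FBS, attached overnight at 37 C, then got 23 nL compound or DMSO. After 1 hr at 37 C, 5% CO2, red fluorescence was read at 540/590 nm against Rose Bengal sodium as reference.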

[7] = qHTS assay to test for compound auto fluorescence at 460 nm (blue) in HEK293 cells (AID 720678)
Procedure, shortened: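 HEK293, 2,000 cells/well, 10% dialyzed FBS; attach 4-5 hr 37C; pin compound or DMSO; o/n 37C/5% CO2; fluorescence 405/460 nm; triamterene-equivalent units.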

[8] = qHTS assay to test for compound auto fluorescence at 590 nm (red) in HEK293 cells (AID 720679)
Procedure, shortened: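 Intensity at 540nm excitation and 590nm emission is reported as Rose Bengal sodium-equivalent autofluorescence. Measurements followed overnight exposure (37C, 5% CO2) of HEK293 cells, 2,000 per well, to 23 nL compound.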

[9] = qHTS assay to test for compound auto fluorescence at 535 nm (green) in HEK293 cells (AID 720680)
[10] = qHTS assay to test for compound auto fluorescence at 460 nm (blue) in HEK293 cell free culture (AID 720681)
Procedure, shortened: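 Compounds were added to cell-free DMEM with 10% FBS and fluorescence read directly. The blue channel used 405 nm excitation and 460 nm emission, with triamterene as the reference fluorophore.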

[11] = qHTS assay to test for compound auto fluorescence at 535 nm (green) in HEK293 cell free culture (AID 720682)
Procedure, shortened: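 Fluorescein serves as the green reference fluorophore; each compound's intrinsic emission at 535 nm (excitation 485 nm) is reported as an equivalent amount of that dye, measured in serum-containing DMEM without cells.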

[12] = qHTS assay to test for compound auto fluorescence at 590 nm (red) in HEK293 cell free culture (AID 720683)
Procedure, shortened: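 Cell-free wells of DMEM with 10% FBS received compound, and intrinsic fluorescence was read at excitation/emission 540/590 nm. Values expressed as equivalence to Rose Bengal sodium.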

[13] = qHTS assay to test for compound auto fluorescence at 590 nm (red) in HepG2 cell free culture (AID 720684)
Procedure, shortened: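 Rose Bengal sodium served as the reference for red signal. Test compounds were dispensed into serum-containing MEM (10% FBS) without cells, and plates were read at 540/590 nm.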

[14] = qHTS assay to test for compound auto fluorescence at 460 nm (blue) in HepG2 cell free culture (AID 720685)
Procedure, shortened: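 Cell-free plates of MEM plus 10% FBS received 23 nL compound or DMSO vehicle; blue-channel (405/460 nm) intensity scored against triamterene as reference fluorophore.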

[15] = qHTS assay to test for compound auto fluorescence at 535 nm (green) in HepG2 cell free culture (AID 720686)
[16] = target: Glucocorticoid receptor (Homo sapiens) (UniProt P04150); test: qHTS assay to identify small molecule agonists of the glucocorticoid receptor (GR) signaling pathway (AID 720691; active = well fitted activation curve with a large enough effect in the signal ratio in the repeat runs, not every such curve was filed as active; the % refers to the signal ratio)
Sequence of Glucocorticoid receptor (Homo sapiens) (P04150 whole entry, looked up): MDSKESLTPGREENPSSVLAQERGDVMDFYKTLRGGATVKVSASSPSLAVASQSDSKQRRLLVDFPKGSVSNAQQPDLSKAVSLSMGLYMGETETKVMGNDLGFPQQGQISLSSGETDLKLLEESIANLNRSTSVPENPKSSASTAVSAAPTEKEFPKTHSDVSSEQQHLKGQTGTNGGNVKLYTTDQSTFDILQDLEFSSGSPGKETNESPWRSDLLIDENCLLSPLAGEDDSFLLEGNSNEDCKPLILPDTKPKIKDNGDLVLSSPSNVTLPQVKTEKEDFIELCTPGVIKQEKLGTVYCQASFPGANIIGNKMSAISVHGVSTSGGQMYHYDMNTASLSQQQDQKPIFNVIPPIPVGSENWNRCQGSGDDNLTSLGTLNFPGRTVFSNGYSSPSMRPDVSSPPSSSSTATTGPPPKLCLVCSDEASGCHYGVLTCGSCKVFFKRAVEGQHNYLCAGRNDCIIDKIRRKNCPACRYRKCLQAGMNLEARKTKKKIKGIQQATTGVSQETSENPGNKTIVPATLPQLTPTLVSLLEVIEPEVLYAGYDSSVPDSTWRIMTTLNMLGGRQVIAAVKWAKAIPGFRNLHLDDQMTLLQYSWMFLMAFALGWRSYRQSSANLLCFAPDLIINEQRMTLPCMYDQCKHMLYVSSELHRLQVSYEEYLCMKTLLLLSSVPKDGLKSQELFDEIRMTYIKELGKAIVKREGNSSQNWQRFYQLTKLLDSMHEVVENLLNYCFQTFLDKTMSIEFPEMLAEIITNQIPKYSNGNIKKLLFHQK
Procedure, shortened: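 Agonist-mode qHTS in HeLa cells stably expressing a glucocorticoid-response-element beta-lactamase reporter. Fluorescence intensity read with FRET substrate (2 h, room temperature) after 18 h compound treatment at 37 C.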

[17] = target: Glucocorticoid receptor (Homo sapiens) (UniProt P04150); test: qHTS assay to identify small molecule antagonists of the glucocorticoid receptor (GR) signaling pathway (AID 720692; active = well fitted inhibition curve with a large enough effect in the signal ratio in the repeat runs, not every such curve was filed as active; the % refers to the signal ratio)
Procedure, shortened: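 Inhibition of dexamethasone-driven (5 nM final) beta-lactamase expression was measured in GRE-reporter HeLa cells over 18 h at 37C. Fluorescence was read after 2 h with the B/G FRET substrate at room temperature.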

[18] = qHTS assay to identify small molecule antagonists of the glucocorticoid receptor (GR) signaling pathway - cell viability counter screen (AID 720693); also: nearly all actives have a fitted effect of over 55% in size
[19] = qHTS assay to identify small molecule antagonists of the androgen receptor (AR) signaling pathway - cell viability counter screen (AID 743033; also: nearly all actives have a fitted effect of over 45% in size)
[20] = qHTS assay to identify small molecule antagonists of the androgen receptor (AR) signaling pathway using the MDA cell line - cell viability counter screen (AID 743041; also: nearly all actives have a fitted effect of over 45% in size)
Procedure, shortened: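 Cytotoxicity counter screen: MDA-kb2 AR-luc cells, compound + R1881, 16 h, 37C, 0% CO2; CellTiter-Fluor added at 15.5 h, fluorescence read after 30 min.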

[21] = qHTS assay to identify small molecule antagonists of the thyroid receptor (TR) signaling pathway - cell viability counter screen (AID 743064); also: nearly all actives have a fitted effect of over 50% in size
Procedure, shortened: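 Fluorescence from CellTiter-Fluor, added after 23.5 h exposure at 37 °C, reported viability of GH3.TRE-Luc cells co-treated with compound and 1 nM T3. Measured in the same wells as the luciferase TR readout.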

[22] = qHTS assay to identify small molecule antagonists of the thyroid receptor (TR) signaling pathway (AID 743065); also: series mostly up to about 70 µM; nearly all actives have a fitted effect of over 55% in size
Procedure, shortened: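 GH3.TRE-Luc rat pituitary cells (two TREs driving luciferase) were dosed with compound, then stimulated with 1 nM T3 (final) for 23.5 h at 37 C. ONE-Glo luminescence was the read-out, with CellTiter-Fluor fluorescence as the cytotoxicity counter-screen.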

[23] = system: thyroid hormone receptor (rat, GH3 cells); test: qHTS assay to identify small molecule agonists of the thyroid receptor (TR) signaling pathway (AID 743066; calls by dose curve)
[24] = target: Estrogen receptor (Homo sapiens) (UniProt P03372); test: qHTS assay to identify small molecule antagonists of the estrogen receptor alpha (ER-alpha) signaling pathway (AID 743069; active = well fitted curve in the direction sought with a large enough effect in the signal ratio in the repeat runs, not every such curve was filed as active; the % refers to the signal ratio)
Sequence of Estrogen receptor (Homo sapiens) (P03372 whole entry, looked up): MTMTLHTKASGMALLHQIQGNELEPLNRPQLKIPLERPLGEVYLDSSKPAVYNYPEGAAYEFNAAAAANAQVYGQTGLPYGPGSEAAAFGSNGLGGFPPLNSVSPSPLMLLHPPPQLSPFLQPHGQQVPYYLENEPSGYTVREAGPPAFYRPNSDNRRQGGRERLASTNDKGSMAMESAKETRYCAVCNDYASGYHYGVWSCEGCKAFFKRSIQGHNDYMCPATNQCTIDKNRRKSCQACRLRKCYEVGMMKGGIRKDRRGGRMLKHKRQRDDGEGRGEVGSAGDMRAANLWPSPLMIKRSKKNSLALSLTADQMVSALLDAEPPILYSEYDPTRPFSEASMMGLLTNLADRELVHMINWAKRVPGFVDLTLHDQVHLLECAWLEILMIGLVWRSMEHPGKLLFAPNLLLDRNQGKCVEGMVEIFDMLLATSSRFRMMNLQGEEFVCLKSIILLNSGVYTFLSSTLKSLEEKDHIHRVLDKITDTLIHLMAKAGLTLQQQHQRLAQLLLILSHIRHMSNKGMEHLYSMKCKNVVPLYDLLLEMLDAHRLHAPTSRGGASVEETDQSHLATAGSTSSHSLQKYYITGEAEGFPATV
Procedure, shortened: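 Beta-lactamase FRET fluorescence is read after 2 hr at room temperature with LiveBLAzer B/G substrate. Before that, ER-alpha-bla HEK293 cells sit 4 hr after plating, then receive compound plus 17beta-estradiol and incubate 18 hr at 37C.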

[25] = target: Estrogen receptor (Homo sapiens) (UniProt P03372); test: qHTS assay to identify small molecule agonists of the estrogen receptor alpha (ER-alpha) signaling pathway (AID 743075; calls by dose curve;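 also: HEK293 GripTite cells with ER-alpha and UAS-driven beta-lactamase reporter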)
[26] = qHTS assay to identify small molecule antagonists of the estrogen receptor alpha (ER-alpha) signaling pathway using the BG1 cell line (AID 743080; calls by dose curve;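 also: BG1 cells stimulated with 17beta-estradiol alongside compound; series mostly up to about 70 µM; nearly all actives have a fitted effect of over 25% in size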)
Procedure, shortened: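 BG1Luc4E2, endogenous ER-alpha, 4xERE-luc; 5 d charcoal-stripped FBS, phenol red free; 24 h plating; cpd + 17beta-estradiol 21.5 h, 37 C/5% CO2; CellTiter-Fluor viability 30 min, then ONE-Glo luciferase 30 min RT.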

[27] = qHTS assay to identify small molecule antagonists of the estrogen receptor alpha (ER-alpha) signaling pathway using the BG1 cell line - cell viability counter screen (AID 743081);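 also: compound given together with 17beta-estradiol as the ER stimulus; series mostly up to about 70 µM; nearly all actives have a fitted effect of over 45% in size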
Aromatase (Homo sapiens) = Aromatase (Homo sapiens) (UniProt P11511); test: qHTS assay to identify aromatase inhibitors (AID 743083); also: series mostly up to about 70 µM; nearly all actives have a fitted effect of over 55% in size
Sequence of Aromatase (Homo sapiens) (P11511 whole entry, looked up): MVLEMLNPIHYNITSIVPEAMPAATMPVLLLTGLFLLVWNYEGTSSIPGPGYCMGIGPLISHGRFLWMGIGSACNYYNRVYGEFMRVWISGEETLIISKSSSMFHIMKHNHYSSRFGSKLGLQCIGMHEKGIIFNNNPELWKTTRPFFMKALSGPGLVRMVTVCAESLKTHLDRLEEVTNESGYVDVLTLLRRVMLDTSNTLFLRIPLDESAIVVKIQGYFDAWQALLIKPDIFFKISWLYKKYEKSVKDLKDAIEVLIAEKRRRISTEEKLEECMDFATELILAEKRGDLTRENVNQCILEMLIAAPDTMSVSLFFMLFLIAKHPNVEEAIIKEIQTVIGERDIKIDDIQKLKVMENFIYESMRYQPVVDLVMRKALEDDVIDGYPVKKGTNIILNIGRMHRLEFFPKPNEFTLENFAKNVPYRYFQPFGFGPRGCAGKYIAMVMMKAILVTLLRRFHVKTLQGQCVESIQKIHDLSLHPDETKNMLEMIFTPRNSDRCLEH

[28] = qHTS assay to identify aromatase inhibitors - cell viability counter screen (AID 743084);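 also: cells stimulated with testosterone during compound exposure; nearly all actives have a fitted effect of over 55% in size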
[29] = target: Aryl hydrocarbon receptor (Homo sapiens) (UniProt P35869); test: qHTS assay to identify small molecule that activate the aryl hydrocarbon receptor (AhR) signaling pathway (AID 743085);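 also: HG2L7.5c1 human HepG2 liver cells with stably integrated DRE-driven firefly reporter; series mostly up to about 70 µM; nearly all actives have a fitted effect of over 15% in size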
Sequence of Aryl hydrocarbon receptor (Homo sapiens) (P35869 whole entry, looked up): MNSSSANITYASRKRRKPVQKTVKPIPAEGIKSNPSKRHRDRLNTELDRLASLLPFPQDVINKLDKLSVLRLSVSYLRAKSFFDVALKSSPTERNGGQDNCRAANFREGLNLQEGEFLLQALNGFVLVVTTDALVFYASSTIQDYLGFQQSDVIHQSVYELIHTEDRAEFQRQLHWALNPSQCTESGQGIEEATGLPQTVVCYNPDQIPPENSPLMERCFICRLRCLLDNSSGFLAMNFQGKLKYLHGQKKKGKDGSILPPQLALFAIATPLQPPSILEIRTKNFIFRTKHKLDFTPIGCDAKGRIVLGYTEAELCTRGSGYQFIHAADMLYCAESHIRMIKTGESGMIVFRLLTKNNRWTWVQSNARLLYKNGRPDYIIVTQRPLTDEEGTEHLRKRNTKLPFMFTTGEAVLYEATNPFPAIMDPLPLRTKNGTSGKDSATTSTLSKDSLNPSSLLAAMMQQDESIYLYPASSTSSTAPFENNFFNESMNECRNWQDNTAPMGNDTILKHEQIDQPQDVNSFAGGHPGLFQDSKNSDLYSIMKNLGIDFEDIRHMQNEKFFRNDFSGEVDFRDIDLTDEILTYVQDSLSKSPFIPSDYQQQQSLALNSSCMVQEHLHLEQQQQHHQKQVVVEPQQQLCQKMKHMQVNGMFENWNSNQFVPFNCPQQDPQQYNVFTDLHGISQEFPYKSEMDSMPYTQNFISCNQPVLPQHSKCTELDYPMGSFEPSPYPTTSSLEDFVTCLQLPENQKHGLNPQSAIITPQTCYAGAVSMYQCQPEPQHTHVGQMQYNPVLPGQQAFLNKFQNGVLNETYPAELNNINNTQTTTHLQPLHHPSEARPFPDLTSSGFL
Procedure, shortened: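 Cell line HG2L7.5c1 (human hepatoma, 20× DRE-luc). Plated, 5 h 37C, compound/DMSO added, 24 h 37C. CellTiter-Fluor 30 min 37C → fluorescence; then ONE-Glo 30 min RT → luminescence.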

[30] = qHTS assay to identify small molecule that activate the aryl hydrocarbon receptor (AhR) signaling pathway - cell viability counter screen (AID 743086);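 also: HepG2 liver cells carrying the AhR DRE luciferase reporter; series mostly up to about 70 µM; nearly all actives have a fitted effect of over 45% in size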
Procedure, shortened: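 HepG2-AhR-luc (HG2L7.5c1) cells, 4000/well, treated 24 h at 37 C with compound; viability measured as CellTiter-Fluor fluorescence after 30 min in the same wells as the luciferase read.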

[31] = target: Peroxisome proliferator-activated receptor gamma (Homo sapiens) (UniProt P37231); test: qHTS assay to identify small molecule agonists of the peroxisome proliferator-activated receptor gamma (PPARg) signaling pathway (AID 743094; active = well fitted activation curve with a large enough effect in the signal ratio in the repeat runs, not every such curve was filed as active; the % refers to the signal ratio)
Sequence of Peroxisome proliferator-activated receptor gamma (Homo sapiens) (P37231 whole entry, looked up): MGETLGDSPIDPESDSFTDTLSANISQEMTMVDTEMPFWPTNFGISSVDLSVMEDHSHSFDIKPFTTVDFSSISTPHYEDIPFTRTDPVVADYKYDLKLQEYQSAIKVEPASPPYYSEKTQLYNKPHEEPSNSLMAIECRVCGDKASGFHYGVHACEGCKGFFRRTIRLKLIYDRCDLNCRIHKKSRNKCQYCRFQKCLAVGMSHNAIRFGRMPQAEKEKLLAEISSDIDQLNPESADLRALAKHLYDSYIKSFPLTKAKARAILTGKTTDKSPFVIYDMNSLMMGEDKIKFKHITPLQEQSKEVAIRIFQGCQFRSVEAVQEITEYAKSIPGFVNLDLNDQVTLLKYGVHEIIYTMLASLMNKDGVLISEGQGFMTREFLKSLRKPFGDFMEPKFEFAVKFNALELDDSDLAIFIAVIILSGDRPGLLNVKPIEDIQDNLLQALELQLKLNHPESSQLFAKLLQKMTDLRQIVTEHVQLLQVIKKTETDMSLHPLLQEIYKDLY
Procedure, shortened: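 Agonist activity was taken from a beta-lactamase reporter (FRET substrate, 1 h at room temperature) in HEK293H cells carrying a PPARg UAS-bla construct. Compounds in DMSO were incubated 17 h at 37C after a 5 h cell pre-incubation.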

[32] = qHTS assay to identify small molecule antagonists of the estrogen related receptor (ERR) signaling pathway - cell viability counter screen (AID 1224818);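 also: series mostly up to about 46 µM; viability measured after 17.5 h of compound exposure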
Procedure, shortened: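 Cytotoxicity counter screen: fluorescence from CellTiter-Fluor, added after 17.5 h compound exposure at 37 C and read 30 min later. ERR cell line seeded at 2,000 cells/well, preincubated 6 h before dosing.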

[33] = qHTS assay to identify small molecule antagonists of the estrogen related receptor (ERR) signaling pathway (AID 1224819;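 also: luminescence from an ERR-driven luciferase reporter measured with One-Glo reagent; series mostly up to about 46 µM; nearly all actives have a fitted effect of over 50% in size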)
Procedure, shortened: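 LOPAC library screened for antagonism as reduced One-Glo luminescence in ERR reporter cells (2,000/well). Compounds were added after 6 h pre-incubation and left 18 h at 37C; reading followed a 30 min room-temperature reagent step.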

[34] = qHTS assay to identify small molecule agonists of the estrogen related receptor (ERR) signaling pathway (AID 1224820)
Procedure, shortened: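 Following a 6 h settling period, 2,000 ERR cells per well receive DMSO-dissolved compounds by pin tool and incubate 18 h at 37 C; agonist activity is scored from One-Glo luminescence read 30 min post-addition.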

[35] = system: estrogen-related receptor alpha (ERRalpha) with PGC-1alpha coactivator, human; test: qHTS assay to identify small molecule antagonists of the estrogen related receptor signaling pathway with the pleiotropic PPARgamma coactivator (PGC) (AID 1224821; calls by dose curve;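 also: series mostly up to about 46 µM; lower luminescence signal means antagonism of PGC/ERR signalling; nearly all actives have a fitted effect of over 50% in size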)
Procedure, shortened: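 Screening used NTP's PGC/ERR cells, dosed via pin tool with compound in DMSO alongside positive and negative controls. After 18 h at 37 C, One-Glo reagent sat 30 min at room temperature before luminescence detection.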

[36] = qHTS assay to identify small molecule antagonists of the estrogen related receptor signaling pathway with the pleiotropic PPARgamma coactivator (PGC) cell viability counter screen (AID 1224822; also: series mostly up to about 46 µM)
Procedure, shortened: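 Viability counter-screen read by fluorescence intensity after 30 min with CellTiter-Fluor at 37 C; PGC/ERR reporter cells were exposed to compounds for 17.5 h at 37 C following a 6 h preincubation.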

[37] = qHTS assay to identify small molecule agonists of the estrogen related receptor signaling pathway with the pleiotropic PPARgamma coactivator (PGC) (AID 1224823)
Procedure, shortened: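 In this quantitative high-throughput screen, an 18 h, 37 C treatment of PGC/ERR cells with compounds in DMSO preceded a One-Glo luminescence read taken after 30 min at room temperature.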

[38] = qHTS assay to identify small molecule phospholipidosis (PLD) inducers (AID 1259344; active = well fitted curve in the direction sought with a large enough effect; an effect the other way counts as inactive or inconclusive)
Procedure, shortened: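 Read-out is LipidTOX Red fluorescence (ex 595/em 615) imaged in HepG2 cells after 24 h compound exposure at 37 C, with Hoechst nuclear counterstain (ex 352/em 461) allowing per-cell normalisation.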

Measured: Potency

CCCCc1ccc(C(=O)O)nc1
inactive: all assays above

NCCc1c[nH]c2ccc(C(N)=O)cc12
inactive: [32] | [33] | [34] | [35] | [37]

Source: PubChem BioAssay (Tox21)
